# Experimental data as given in PubChem BioAssay AID431 (Sanford-Burnham Center for Chemical Genomics, 2006).
# The whole screen tested about 63,000 compounds, of which about 1,100 (1.7%) were called active. Many of the other results were omitted from the sample, so actives are more common in it than they were. Entries with a potency or affinity are not part of this list. Unmarked numbers belong to inactive results.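 How the source made its calls: active means compounds whose percent cytotoxicity in the single-dose primary screen, scaled between solvent and toxic-drug controls, exceeds 50; inactive means the rest.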
# Assay: viability loss of HPDE-C7K cells – cell-based, fluorescence, HTS, primary screen (AID 431);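 further: 0% = DMSO solvent wells and 100% = doxorubicin-treated wells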
# Details: HPDE-C7K KRASV12 cells, Alamar Blue viability, 48 h; at 10 µM; active compounds read high
row,Compound,cytotoxicity
1,Cc1oc2cc(O)cc(C)c2c(=O)c1-c1cnn(-c2ccccc2)c1,61.3% (active)
2,O=C(NCCCNC(=O)c1ccccn1)c1ccccn1,9.7%
3,CCCCn1c(NC(=O)c2ccccc2Cl)c(C#N)c2nc3ccccc3nc21,35.8%
4,Cc1cccc(-c2nnc(NC(=O)c3ccc(Cl)cc3)o2)c1,87.9% (active)
5,CCN(CC)c1ccc2c(C)c(-c3ccc(N)cc3)c(=O)oc2c1,82.1% (active)
6,Cc1cccc(OCCCN2CCCCCC2)c1,18.4%
7,CN(C)CCC(=O)c1ccc(Cl)cc1,13.3%
8,CCOc1ccc2[nH]c(=O)c(CN(Cc3ccco3)C(=O)c3ccc(Br)cc3)cc2c1,21.8%
9,COc1ccc(OC)c(Nc2cc(C(=O)NCCCN3CCOCC3)c3ccccc3n2)c1,1.8%
10,O=C(Nc1ccc(Nc2ccccc2)cc1)c1ccc(Br)o1,93% (active)
11,Cc1cc(N2CCN(C(=O)c3ccco3)CC2)n2nc(-c3cccc(Cl)c3)cc2n1,2%
12,N#Cc1nc(-c2ccc(F)cc2)oc1NCc1ccccc1,-1.5%
13,Cc1cc(=O)[nH]c(-n2nc(C)cc2C)n1,-16%
14,COc1cc(-c2csc(C)n2)ccc1O,-3.1%
15,Cc1cccc(-n2nnc(C(=O)Nc3ccc(F)cc3)c2N)c1,4.2%
16,Cc1cc(NC(c2cccnc2)c2ccc3cccnc3c2O)no1 (stereo not drawn),24.3%
17,COc1ccc(CNC(=O)c2cc(-c3ccco3)on2)cc1,-5.9%
18,CCCNC(=O)c1[nH]c(C)c(C(C)=O)c1C,7.9%
19,Clc1ccc(-c2nnc(-c3ccccc3Cl)o2)cc1,13.7%
20,COc1ccc(C2CC(=O)C3=C(C2)NC(C)=C(C#N)C3c2ccc(N(C)C)cc2)cc1 (stereo not drawn),-3.8%
21,COC(=O)c1ccc(C(=O)OC)c(NC(=O)Nc2ccc3c(c2)OCO3)c1,-0.1%

row,Compound,cytotoxicity
1,Cc1ccc2cc(CN(Cc3ccc(F)cc3)Cc3nnnn3C3CCCC3)c(=O)[nH]c2c1,31.6%
2,CCNc1nc(SCC(=O)OC)nc(N2CCOCC2)n1,-13.2%
3,CC(OC(=O)C1CC=CCC1C(N)=O)C(Cl)=C(Cl)Cl (stereo not drawn),-9.4%
4,CC1(C)Nc2ccc(O)cc2-c2c1ssc2=S,87.7% (active)
5,COc1ccc(OC)c(NC(=O)CSc2nnc(CNC(=O)COc3ccc(Cl)cc3)o2)c1,-3%
6,CC(C)N=c1cc2n(-c3ccc(Cl)cc3)c3ccccc3nc-2cc1Nc1ccc(Cl)cc1,68.8% (active)
7,NS(=O)(=O)c1ccc(Nc2nc(-c3ccc(O)cc3)cs2)cc1,32.7%
8,O=C(NCCc1ccccc1)C1CCCN(S(=O)(=O)c2cccnc2)C1 (stereo not drawn),-7.8%
9,OC(CCN1CCCCC1)(c1ccccc1)C1CCCCC1 (stereo not drawn),14.3%
10,Cc1nc(SCC(=O)N2CCN(c3ccccc3)CC2)c2oc3ccccc3c2n1,54.9% (active)
11,Cc1ccc(-n2c(=O)c(C#N)cc3c(=O)n4ccccc4nc32)cc1,69.7% (active)
12,COc1ccc(-c2nnc(SCC(=O)N3CCCCC3)o2)cc1OC,-0.7%
13,Cc1cc(C)nc(SCc2nnc(SCC(=O)N3CCOCC3)o2)n1,4.2%
14,O=C(O)C1C2C=CC3(CN(Cc4ccccn4)C(=O)C13)O2 (stereo not drawn),76.1% (active)
15,O=C(NCc1nc2ncc(Br)cc2[nH]1)c1ccccc1,-7.6%
16,COc1ccc(OC)c(-c2cc(C(=O)N3CCCc4ccccc43)no2)c1,-6.9%
17,COc1cccc2sc(Nc3nnc(-c4cccs4)o3)nc12,59.6% (active)
18,Cc1cccn2c(=O)c3cc(C(=O)N4CCc5ccccc54)n(C)c3nc12,1.3%
19,COc1cc(CC(=O)NCc2ccc3c(c2)OCO3)cc(OC)c1OC,-11.8%
20,CC(C)CNC(=O)c1c(N)n(/N=C/c2cccnc2)c2nc3ccccc3nc12,1.6%
21,CN(CCOC(=O)c1ccc2c(c1)OCCO2)Cc1ccccc1,-8%

row,Compound,cytotoxicity
1,C=CCc1c(C)c(C#N)c2nc3ccccc3n2c1NCCN(C)C,5.5%
2,Cc1nc2ccc(NC(=O)N3CCOCC3)cc2s1,-19.1%
3,CCSc1nnc(NC(=O)NC(CC)(C(F)(F)F)C(F)(F)F)s1,19.4%
4,CCCCn1c(SCc2c(C)noc2C)nc2cc(S(N)(=O)=O)ccc21,39.5%
5,O=C(Nc1ccc(S(=O)(=O)NCCc2ccccc2)cc1)c1ccc(Br)o1,15.9%
6,c1coc(CNc2ncnc3sc4c(c23)CCCCC4)c1,-13.4%
7,Cc1ccc(-n2nnc3c(SCC(=O)NCc4ccco4)ncnc32)cc1,8.5%
8,Cc1nonc1NC(=O)CSc1nc2cc(Cl)ccc2c2c1CCCC2,36.2%
9,COc1ccc(-c2n[nH]c(C)c2-c2cnn(-c3ccccc3)c2)c(O)c1,29.6%
10,CCCCN(CC)S(=O)(=O)c1ccc(C(=O)Nc2nnc(-c3cccs3)o2)cc1,52.7% (active)
11,CCCCCOc1ccc(OC(=O)c2ccncc2)cc1,-0.5%
12,Cn1nnnc1Sc1ncnc2scc(-c3ccccc3)c12,11.1%
13,CN(C1CCCCC1)S(=O)(=O)c1ccc(NC(=O)C2CCCCC2C(=O)O)cc1 (stereo not drawn),-5.7%
14,CCOC(=O)c1ccc(NC(=O)CCc2nc(-c3ccccc3Cl)no2)cc1,76.1% (active)
15,COc1cc2cc(C)c(SCC(=O)N3CCOCC3)nc2cc1OC,-9.8%
16,O=C(CSC1=NCCS1)NC1CCCCC1,3.6%
17,COC(=O)c1ccccc1NC(=O)CN1CCC(n2nnc3cc(C)ccc32)CC1,7.1%
18,Cc1cc(NC(=O)COc2ccc(N(C)S(=O)(=O)c3ccccc3)cc2)no1,-0.8%
19,CCSc1ncnc2c(C#N)c3n(c12)CCCCC3,-17%
20,O=C(COC(=O)CN1C(=O)c2ccccc2C1=O)Nc1ncc(Cl)cc1Cl,-11.3%
21,CCN(CC)C(=O)c1csc(Nc2ccc(C)cc2)n1,-18.4%
